The values below come from PubChem BioAssay (NCATS).

Several values for one entry are separate records, joined by “and”; a condition that tells them apart may be missing. Equal entries are not always repeated. Inconclusive results are not listed. Activity calls are given as the source filed them. Unless noted, calls follow the shape of the dose curve; as a rule, active = well fitted curve in the direction sought with a large enough effect; inconclusive = small, poorly fitted or top-dose-only effect, or another doubt; inactive = no such curve, though single readings can be large; an effect the other way counts as inactive or inconclusive.

In experiment [1] the target is ATPase family AAA domain-containing protein 5 (Homo sapiens) (UniProt Q96QE3). Put plainly: Validation screen for small molecules that inhibit ELG1-dependent DNA repair in human embryonic kidney (HEK293T) cells expressing luciferase-tagged ELG1 (AID 493107).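 Also: cells co-treated with the DNA-damaging agent 5-fluorouridine alongside compound; series mostly up to about 46 µM; % is scaled to controls: 0 for no effect and ±100 for the full control effect; inhibitors lower the ELG1-luciferase luminescence signal; nearly all actives have a fitted effect of over 70% in size.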 A digest of the protocol:
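HEK293T cells expressing luciferase-tagged ELG1, 2,000 per well, treated with 5-fluorouridine plus compound for 16 h at 37 C. ONE-Glo luminescence after 30 min at room temperature reports ELG1 reporter level.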

Experiment [2] has as its target Thyrotropin-releasing hormone receptor (Homo sapiens) (UniProt P34981). Put plainly: qHTS for Small Molecule Agonists and Allosteric Enhancers of Human TRH Receptor: Validation Screen for Agonists (AID 493127;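 active = calcium activation more than 3 SD above the typical response in the agonist read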; also: 0% is about no effect). The settings on record: TRH receptor agonist cell assay; at 2 µM; stronger effect = higher value. The method in brief:
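TRHR cells loaded with fluo-8 calcium dye; FDSS kinetic fluorescence (Ex 480/Em 530) read at 1 s/cycle after 23 nL compound addition. Agonist-mode calcium response recorded before the 10 nM TRH (EC20) addition.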

A short description of experiment [3]: Nrf2 qHTS screen for inhibitors: Validation (AID 493153; active = well fitted inhibition curve with a large enough effect in the main read-out, with a control signal flat, not every such curve was filed as active). The settings on record: viability change: measured here: cytotoxicity max response. A digest of the protocol:
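A549 cells carrying ARE-firefly luciferase reporter, 5000 cells/well in 5% FBS OPTI-MEM, treated with compound over a concentration series for 18-24 h at 37 C. Luciferase luminescence gave Nrf2 activity; CellTiter-Fluor fluorescence gave viability.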

Experiment [4] is described as follows: qHTS for Inhibitors of Cell Surface uPA Generation: Validation Assay (AID 493164). Also: 0% is about no effect. A digest of the protocol: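 RAW 264.7 cells (4000/well) were plated overnight, then exposed for 18 h at 37 C, 5% CO2 to compounds in a 7-point 1:5 titration (2.45 nM–38.3 uM final). Intracellular ATP was read by ATP-Lite luminescence.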
For experiment [5], the target named is Galactokinase (Homo sapiens) (UniProt P51570). Put plainly: qHTS Validation Assay for Inhibitors of Human Galactokinase (GALK) (AID 493189). Also: 0% is about no effect. The method in brief:
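5 nM GALK / 100 uM galactose / 35 uM ATP, 20 mM HEPES pH8.0, 5 mM MgCl2, 60 mM NaCl, 1 mM DTT, 0.01% BSA (final). RT 1 h; Kinase-Glo Plus luminescence.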

Experiment [6] can be described thus: Validation screen for small molecules that induce DNA re-replication in SW480 colon adenocarcinoma cells (AID 504364). Also: 0% is about no effect. The method in brief:
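SW480 cells (250/well) exposed 48 h at 37 C, 5% CO2, then Hoechst-stained 40 min. Nuclear DNA content imaged by fluorescence scanning (405 nm excitation, 500-530 nm emission); re-replication scored as increased nuclei with elevated intensity.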

Experiment [7] concerns the target Peptidyl-prolyl cis-trans isomerase NIMA-interacting 1 (Homo sapiens) (UniProt Q13526). Put plainly: qHTS Validation Assay to Find Inhibitors of Pin1 (AID 504536; active = well fitted inhibition curve with a large enough effect in the polarisation, with a control signal flat, not every such curve was filed as active; the % refers to the polarisation;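 also: 0% = full Pin1 enzyme wells and -100% = no-enzyme wells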). A digest of the protocol:
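Fluorescence polarization competition: compounds (titration) displace HiFluor-488-labeled Pin1-1b peptide from Pin1 (0.3 uM final) in pH 7.5 HEPES buffer with DTT, 10 min at room temperature; %Activity normalized to no-enzyme wells, curves fitted.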

Experiment [8] addresses Phosphoglycerate kinase, glycosomal (Trypanosoma brucei brucei) (UniProt P07378). Put plainly: qHTS Validation Assay to Find Inhibitors of Phosphoglycerate Kinase (AID 504547).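 Also: control wells lack PGK and mark full inhibition.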 A digest of the protocol:
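Substrate/PGK mix plus compound; reaction started with GAPDH (100nM final) to form 1,3-BPG; 60 min RT; Kinase-Glo Plus 10 min; luminescence. TEA 100mM pH 7.6, MgCl2 5mM, Tween-20 0.01%.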

Experiment [9] concerns the target phosphoglycerate mutase (Leishmania major) (UniProt Q4Q090). Put plainly: qHTS Validation Assay to Find Inhibitors of Phosphoglycerate Mutase (AID 504548). Also: series mostly up to about 58 µM; % is scaled to controls: 0 for no effect and ±100 for the full control effect. A digest of the protocol: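 Luminescent end-point read-out via Kinase-GloPlus after a 10-minute development. Reaction: 1.25nM Leishmania major PGAM with substrate and compound, 45 minutes at room temperature in TEA buffer (pH 7.6) with MgCl2 and Tween-20.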

Experiment [10] is described as follows: qHTS for Inhibitors of ATXN expression: Validation (AID 588378). Also: nearly all actives have a fitted effect of over 75% in size. Also: potency is read from the fitted curve at half-maximal effect. A digest of the protocol:
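Compounds were pinned onto attached HEK293 cells carrying an ATXN2-firefly luciferase construct and incubated 24 hrs at 37 degrees C. Each well then received a fluorescent viability reagent followed by luciferase substrate for end-point luminescence.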

The target of experiment [11] is Estrogen receptor (Homo sapiens) (UniProt P03372). Put plainly: qHTS assay for small molecule antagonists of estrogen receptor alpha signaling (AID 588513; active = well fitted curve in the direction sought with a large enough effect in the signal ratio, with a control signal flat, not every such curve was filed as active; the % refers to the signal ratio; also: % is scaled to controls: 0 for no effect and ±100 for the full control effect). The method in brief: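 Fluorescence from CCF4 substrate after 2 h at room temperature gave reporter activity; cells had been exposed to compound and 0.5nM 17-beta-estradiol for 18 h at 37 C. Hill-equation fitting yielded IC50 and maximal response.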

Experiment [12] deals with Bile acid receptor (Homo sapiens) (UniProt Q96RI1). Put plainly: qHTS assay for small molecule antagonists of farnesoid X receptor signaling (AID 588526; calls by dose curve; also: % is scaled to controls: 0 for no effect and ±100 for the full control effect). The method in brief: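 Concentration-response titrations were fitted to the Hill equation for half-maximal inhibition and maximal response, with data normalised to 50 uM chenodeoxycholic acid and DMSO control wells. Cells: FXR-UAS-bla HEK293T, dialyzed FBS.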

In experiment [13] the target is Androgen receptor (Homo sapiens) (UniProt P10275). The experiment in a line: qHTS assay for small molecule agonists of androgen receptor signaling (AID 588515; active = well fitted curve in the direction sought with a large enough effect in the signal ratio, with a control signal flat; the % refers to the signal ratio; also: % is scaled to controls: 0 for no effect and ±100 for the full control effect). The settings on record: AR-UAS-bla HEK293, beta-lactamase ratio, agonist 16 h; stronger effect = higher value. A digest of the protocol:
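EC50 and efficacy came from Hill fits of titrations (up to 92 uM) normalized to 30 nM R1881 as 100% and DMSO as 0%. Compound exposure was 16 h at 37 C on AR-UAS-bla HEK293 cells, with a 405/460/530 nm CCF4 fluorescence read.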

The target is the same in experiment [14]. The experiment in a line: qHTS assay for small molecule antagonists of androgen receptor signaling (AID 588516; active = well fitted curve in the direction sought with a large enough effect in the signal ratio, with a control signal flat, not every such curve was filed as active; the % refers to the signal ratio; also: potency is read from the fitted curve at half-maximal effect). A digest of the protocol:
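Cells were plated and incubated 5 h, compounds added in titration, then R1881 (10 nM final) as agonist. After 16 h at 37 C, CCF4 substrate was loaded for 2 h at room temperature and fluorescence measured.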

Sequence of Androgen receptor (Homo sapiens) (P10275 whole entry, looked up): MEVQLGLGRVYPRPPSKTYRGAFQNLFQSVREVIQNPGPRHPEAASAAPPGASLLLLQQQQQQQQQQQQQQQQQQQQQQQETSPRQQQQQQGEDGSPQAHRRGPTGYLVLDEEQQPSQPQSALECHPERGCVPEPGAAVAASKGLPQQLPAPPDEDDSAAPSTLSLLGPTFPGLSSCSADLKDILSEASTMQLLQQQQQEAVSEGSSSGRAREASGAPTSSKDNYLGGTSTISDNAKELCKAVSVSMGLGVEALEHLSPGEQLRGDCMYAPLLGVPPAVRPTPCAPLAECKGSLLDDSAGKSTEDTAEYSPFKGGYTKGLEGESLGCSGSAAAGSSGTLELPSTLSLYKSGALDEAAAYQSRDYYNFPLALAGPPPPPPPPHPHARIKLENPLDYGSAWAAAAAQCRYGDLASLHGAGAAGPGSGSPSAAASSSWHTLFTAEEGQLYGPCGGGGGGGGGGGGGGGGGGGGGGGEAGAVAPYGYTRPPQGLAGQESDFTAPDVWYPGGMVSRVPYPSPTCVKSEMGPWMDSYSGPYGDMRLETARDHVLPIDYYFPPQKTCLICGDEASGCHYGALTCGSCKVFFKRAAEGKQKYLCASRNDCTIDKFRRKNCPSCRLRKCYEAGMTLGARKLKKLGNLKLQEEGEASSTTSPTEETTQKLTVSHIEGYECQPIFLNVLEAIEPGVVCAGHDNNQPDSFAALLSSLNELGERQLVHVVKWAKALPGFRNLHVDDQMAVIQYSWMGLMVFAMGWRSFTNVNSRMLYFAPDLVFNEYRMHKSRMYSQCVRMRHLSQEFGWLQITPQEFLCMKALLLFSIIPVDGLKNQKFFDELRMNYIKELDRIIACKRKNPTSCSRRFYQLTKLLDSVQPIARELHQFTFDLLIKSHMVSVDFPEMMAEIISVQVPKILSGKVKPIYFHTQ
Sequence of Estrogen receptor (Homo sapiens) (P03372 whole entry, looked up): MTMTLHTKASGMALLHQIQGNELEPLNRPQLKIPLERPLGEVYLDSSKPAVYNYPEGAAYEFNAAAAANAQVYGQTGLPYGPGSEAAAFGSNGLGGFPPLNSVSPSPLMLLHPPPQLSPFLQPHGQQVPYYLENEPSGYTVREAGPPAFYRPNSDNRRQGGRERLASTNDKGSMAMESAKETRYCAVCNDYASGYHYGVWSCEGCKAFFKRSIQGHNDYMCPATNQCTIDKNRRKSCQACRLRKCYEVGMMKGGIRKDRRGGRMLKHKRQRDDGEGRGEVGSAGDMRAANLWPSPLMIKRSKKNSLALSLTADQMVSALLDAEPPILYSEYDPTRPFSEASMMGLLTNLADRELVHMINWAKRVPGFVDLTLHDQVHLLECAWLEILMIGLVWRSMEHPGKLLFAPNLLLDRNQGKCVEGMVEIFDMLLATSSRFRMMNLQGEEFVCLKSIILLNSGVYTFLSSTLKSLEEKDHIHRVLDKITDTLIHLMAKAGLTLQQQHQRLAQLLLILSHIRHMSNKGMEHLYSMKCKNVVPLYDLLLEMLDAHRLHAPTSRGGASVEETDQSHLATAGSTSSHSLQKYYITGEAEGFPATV
Sequence of Phosphoglycerate kinase, glycosomal (Trypanosoma brucei brucei) (P07378 whole entry, looked up): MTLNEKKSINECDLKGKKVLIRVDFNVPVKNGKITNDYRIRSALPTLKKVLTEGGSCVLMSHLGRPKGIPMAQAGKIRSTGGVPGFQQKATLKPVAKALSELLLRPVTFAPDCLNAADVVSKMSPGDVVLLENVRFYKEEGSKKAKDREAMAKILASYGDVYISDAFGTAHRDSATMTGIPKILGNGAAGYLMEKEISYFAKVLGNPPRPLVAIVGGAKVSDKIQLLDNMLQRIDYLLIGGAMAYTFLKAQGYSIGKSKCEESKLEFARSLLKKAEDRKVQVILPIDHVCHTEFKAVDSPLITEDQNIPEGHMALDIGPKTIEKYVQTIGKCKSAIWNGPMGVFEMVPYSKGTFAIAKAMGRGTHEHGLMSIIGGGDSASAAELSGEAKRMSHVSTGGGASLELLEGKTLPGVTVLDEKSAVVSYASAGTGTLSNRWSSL
Sequence of Peptidyl-prolyl cis-trans isomerase NIMA-interacting 1 (Homo sapiens) (Q13526 whole entry, looked up): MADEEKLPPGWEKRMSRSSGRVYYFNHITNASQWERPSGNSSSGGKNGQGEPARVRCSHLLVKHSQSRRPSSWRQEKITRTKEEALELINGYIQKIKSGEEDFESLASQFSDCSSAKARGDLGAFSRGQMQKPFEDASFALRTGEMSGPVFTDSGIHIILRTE
Sequence of Galactokinase (Homo sapiens) (P51570 whole entry, looked up): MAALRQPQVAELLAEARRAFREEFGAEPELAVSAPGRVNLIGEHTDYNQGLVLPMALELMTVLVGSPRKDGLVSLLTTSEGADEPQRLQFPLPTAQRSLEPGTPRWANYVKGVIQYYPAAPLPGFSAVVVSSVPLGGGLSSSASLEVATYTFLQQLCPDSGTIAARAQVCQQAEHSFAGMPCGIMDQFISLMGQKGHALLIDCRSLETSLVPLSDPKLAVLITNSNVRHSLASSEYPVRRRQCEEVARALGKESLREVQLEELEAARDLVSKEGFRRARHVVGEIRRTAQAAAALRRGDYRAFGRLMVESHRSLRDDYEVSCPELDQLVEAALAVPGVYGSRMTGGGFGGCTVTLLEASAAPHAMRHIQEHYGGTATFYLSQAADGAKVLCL
Sequence of phosphoglycerate mutase (Leishmania major) (Q4Q090 1-553): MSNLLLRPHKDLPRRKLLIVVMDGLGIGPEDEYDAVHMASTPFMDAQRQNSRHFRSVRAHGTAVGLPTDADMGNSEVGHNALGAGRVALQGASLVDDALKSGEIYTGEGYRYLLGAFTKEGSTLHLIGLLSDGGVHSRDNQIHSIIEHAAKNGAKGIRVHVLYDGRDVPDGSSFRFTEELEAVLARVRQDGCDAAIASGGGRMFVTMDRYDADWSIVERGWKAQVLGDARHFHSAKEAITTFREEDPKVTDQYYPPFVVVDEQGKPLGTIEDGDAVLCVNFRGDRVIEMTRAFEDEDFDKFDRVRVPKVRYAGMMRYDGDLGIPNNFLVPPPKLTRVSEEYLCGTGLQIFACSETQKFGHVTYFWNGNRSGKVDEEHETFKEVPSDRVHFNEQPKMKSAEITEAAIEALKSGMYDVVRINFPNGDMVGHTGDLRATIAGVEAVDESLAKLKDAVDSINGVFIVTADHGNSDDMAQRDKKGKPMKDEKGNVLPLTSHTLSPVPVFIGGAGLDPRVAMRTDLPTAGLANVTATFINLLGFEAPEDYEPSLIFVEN
Sequence of Bile acid receptor (Homo sapiens) (Q96RI1 whole entry, looked up): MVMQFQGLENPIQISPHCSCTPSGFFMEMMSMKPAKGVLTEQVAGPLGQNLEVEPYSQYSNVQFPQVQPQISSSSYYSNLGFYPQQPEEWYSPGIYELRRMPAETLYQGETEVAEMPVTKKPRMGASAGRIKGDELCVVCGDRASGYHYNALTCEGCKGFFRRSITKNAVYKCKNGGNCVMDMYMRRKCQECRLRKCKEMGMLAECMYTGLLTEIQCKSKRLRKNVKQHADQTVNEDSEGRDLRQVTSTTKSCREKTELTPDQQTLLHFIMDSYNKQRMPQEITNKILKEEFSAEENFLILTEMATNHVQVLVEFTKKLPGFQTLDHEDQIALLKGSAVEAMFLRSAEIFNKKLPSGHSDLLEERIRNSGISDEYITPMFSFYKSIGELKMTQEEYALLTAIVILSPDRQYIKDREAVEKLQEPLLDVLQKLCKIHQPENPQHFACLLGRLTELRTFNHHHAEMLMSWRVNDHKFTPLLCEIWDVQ
Sequence of Thyrotropin-releasing hormone receptor (Homo sapiens) (P34981 whole entry, looked up): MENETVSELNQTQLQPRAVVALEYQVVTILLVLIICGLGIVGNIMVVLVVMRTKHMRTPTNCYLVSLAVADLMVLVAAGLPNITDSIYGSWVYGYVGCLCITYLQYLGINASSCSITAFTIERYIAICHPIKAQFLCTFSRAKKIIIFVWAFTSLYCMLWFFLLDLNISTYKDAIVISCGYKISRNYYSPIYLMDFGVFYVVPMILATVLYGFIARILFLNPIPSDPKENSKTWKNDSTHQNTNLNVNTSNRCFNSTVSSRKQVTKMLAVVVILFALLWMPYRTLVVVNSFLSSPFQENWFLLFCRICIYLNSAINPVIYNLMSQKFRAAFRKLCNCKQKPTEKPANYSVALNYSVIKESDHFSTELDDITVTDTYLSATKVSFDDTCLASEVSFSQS

Turning to `NCCCC(=O)O`, the compound was called inactive in experiment [1], in experiment [3], in experiment [4], in experiment [5], in [6] and in experiment [7]. For the same compound, the compound was called inactive in experiment [8] and in [9]. Further, in experiment [2], the activation was -0.125% (inactive). Besides, the viability change in experiment [3] is 14.4%. The Potency result in [10] was “inactive”.
Turning to `CN[C@H]1CC[C@@H](c2ccc(Cl)c(Cl)c2)c2ccccc21`, the compound was called inactive in [3], in experiment [4], in [5], in experiment [6], in experiment [7] and in experiment [8]. In experiment [9], the compound was called inactive. Moreover, the viability change in experiment [3] was 1.73%. The Potency in experiment [10] was 14.1 µM (active).
`COC(C)=O`: the call in [11] and in [12] was inactive.
Turning to `C=Cc1ccccc1`, the result in [11] was inactive.
`CN(C)Cc1ccccc1`: in experiment [13], the activation is -4.67% (inactive).
Take `CCCCCCCCCC(=O)O`: the activation in experiment [13] was -19.5% (inactive) and -1.38% (inactive). In addition, the Potency entry in experiment [14] is “inactive”.
With `O=S(=O)(c1ccccc1)N(CC(F)(F)F)c1ccc(C(O)(C(F)(F)F)C(F)(F)F)cc1`, the Potency in experiment [14] is 44.7 µM (active).
